{"source": "the supplement of paper PMC12282887", "assay_in_all_cases": "promoter activity interaction Z-score (Lux/OD deviation from empty-vector control); higher = stronger promoter induction by the compound", "key": {"[1]": {"test_system": "E. coli BW25113 acrABp lux reporter", "in_short": "(§1)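 Every compound was given at four 1:2 dilutions, in biological duplicates, to E. coli BW25113 carrying low-copy luxCDABE promoter reporters in wild-type or single-gene deletion backgrounds. Growth in 40 µl LB Lennox in 384-well plates at 37°C was followed by OD600 and luminescence readings every 30 min for 12 h, integrated over 0–8 h for wild type and 1–9 h for deletion strains, with wells below 10% of the median growth value excluded. Scores are Z-transformed residuals of growth-normalised luminescence fitted against a control.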"}, "[2]": {"test_system": "E. coli BW25113 micFp lux reporter", "in_short": "as §1"}, "[3]": {"test_system": "E. coli BW25113 ompFp lux reporter", "in_short": "as §1"}, "[4]": {"test_system": "E. coli BW25113 robp lux reporter", "in_short": "as §1"}, "[5]": {"test_system": "E. coli BW25113 soxSp lux reporter", "in_short": "as §1"}, "[6]": {"test_system": "E. coli BW25113 tolCp lux reporter", "in_short": "as §1"}, "[7]": {"conditions": "3.1 µg/ml, genetic background: wild type"}, "[8]": {"conditions": "3.1 µg/ml, genetic background: ΔmarA"}, "[9]": {"conditions": "3.1 µg/ml, genetic background: Δrob"}, "[10]": {"conditions": "3.1 µg/ml, genetic background: ΔsoxS"}, "[11]": {"conditions": "6.1 µg/ml, genetic background: wild type"}, "[12]": {"conditions": "6.1 µg/ml, genetic background: ΔmarA"}, "[13]": {"conditions": "6.1 µg/ml, genetic background: Δrob"}, "[14]": {"conditions": "6.1 µg/ml, genetic background: ΔsoxS"}, "[15]": {"conditions": "12.2 µg/ml, genetic background: wild type"}, "[16]": {"conditions": "12.2 µg/ml, genetic background: ΔmarA"}, "[17]": {"conditions": "12.2 µg/ml, genetic background: Δrob"}, "[18]": {"conditions": "12.2 µg/ml, genetic background: ΔsoxS"}, "[19]": {"conditions": "24.5 µg/ml, genetic background: wild type"}, "[20]": {"conditions": "24.5 µg/ml, genetic background: Δrob"}, "[21]": {"conditions": "24.5 µg/ml, genetic background: ΔsoxS"}, "[22]": {"conditions": "24.5 µg/ml, genetic background: ΔmarA"}}, "note": "± gives the standard deviation of the averaged measurements."}
{"molecule": "COc1ccc(C[C@H](N)C(=O)N[C@H]2[C@@H](O)[C@H](n3cnc4c(N(C)C)ncnc43)O[C@@H]2CO)cc1", "note": "[Puromycin]", "values": [{"measurement": "promoter activity interaction Z-score", "setting": "[1]; [7]", "result": "-0.169 ± 0.22"}, {"measurement": "promoter activity interaction Z-score", "setting": "[1]; [8]", "result": "0.738 ± 0.17"}, {"measurement": "promoter activity interaction Z-score", "setting": "[1]; [9]", "result": "0.211 ± 0.055"}, {"measurement": "promoter activity interaction Z-score", "setting": "[1]; [10]", "result": "0.2622 ± 0.0026"}, {"measurement": "promoter activity interaction Z-score", "setting": "[1]; [11]", "result": "-0.104 ± 0.052"}, {"measurement": "promoter activity interaction Z-score", "setting": "[1]; [12]", "result": "0.582 ± 0.0062"}, {"measurement": "promoter activity interaction Z-score", "setting": "[1]; [13]", "result": "0.153 ± 0.24"}, {"measurement": "promoter activity interaction Z-score", "setting": "[1]; [14]", "result": "0.199 ± 0.57"}, {"measurement": "promoter activity interaction Z-score", "setting": "[1]; [15]", "result": "-0.0259 ± 0.33"}, {"measurement": "promoter activity interaction Z-score", "setting": "[1]; [16]", "result": "-0.302 ± 0.48"}, {"measurement": "promoter activity interaction Z-score", "setting": "[1]; [17]", "result": "0.308 ± 0.44"}, {"measurement": "promoter activity interaction Z-score", "setting": "[1]; [18]", "result": "0.649 ± 0.26"}, {"measurement": "promoter activity interaction Z-score", "setting": "[1]; [19]", "result": "3.35 ± 1.5"}, {"measurement": "promoter activity interaction Z-score", "setting": "[1]; [20]", "result": 3.54}, {"measurement": "promoter activity interaction Z-score", "setting": "[1]; [21]", "result": 0.855}, {"measurement": "promoter activity interaction Z-score", "setting": "[2]; [7]", "result": "0.0526 ± 0.12"}, {"measurement": "promoter activity interaction Z-score", "setting": "[2]; [8]", "result": "0.103 ± 0.069"}, {"measurement": "promoter activity interaction Z-score", "setting": "[2]; [9]", "result": "0.103 ± 0.15"}, {"measurement": "promoter activity interaction Z-score", "setting": "[2]; [10]", "result": "0.0839 ± 0.0077"}, {"measurement": "promoter activity interaction Z-score", "setting": "[2]; [11]", "result": "0.357 ± 0.041"}, {"measurement": "promoter activity interaction Z-score", "setting": "[2]; [12]", "result": "0.0213 ± 0.081"}, {"measurement": "promoter activity interaction Z-score", "setting": "[2]; [13]", "result": "0.102 ± 0.074"}, {"measurement": "promoter activity interaction Z-score", "setting": "[2]; [14]", "result": "0.145 ± 0.035"}, {"measurement": "promoter activity interaction Z-score", "setting": "[2]; [15]", "result": "0.699 ± 0.21"}, {"measurement": "promoter activity interaction Z-score", "setting": "[2]; [16]", "result": "-0.00373 ± 0.096"}, {"measurement": "promoter activity interaction Z-score", "setting": "[2]; [17]", "result": "0.459 ± 0.3"}, {"measurement": "promoter activity interaction Z-score", "setting": "[2]; [18]", "result": "0.738 ± 0.034"}, {"measurement": "promoter activity interaction Z-score", "setting": "[2]; [19]", "result": "1.71 ± 0.31"}, {"measurement": "promoter activity interaction Z-score", "setting": "[2]; [22]", "result": -0.484}, {"measurement": "promoter activity interaction Z-score", "setting": "[2]; [20]", "result": "0.834 ± 0.41"}, {"measurement": "promoter activity interaction Z-score", "setting": "[2]; [21]", "result": "1.39 ± 0.35"}, {"measurement": "promoter activity interaction Z-score", "setting": "[3]; [7]", "result": "0.322 ± 0.085"}, {"measurement": "promoter activity interaction Z-score", "setting": "[3]; [8]", "result": "1.17 ± 0.67"}, {"measurement": "promoter activity interaction Z-score", "setting": "[3]; [9]", "result": "0.656 ± 0.1"}, {"measurement": "promoter activity interaction Z-score", "setting": "[3]; [10]", "result": "0.816 ± 0.3"}, {"measurement": "promoter activity interaction Z-score", "setting": "[3]; [11]", "result": "0.855 ± 0.35"}, {"measurement": "promoter activity interaction Z-score", "setting": "[3]; [12]", "result": "1.33 ± 0.85"}, {"measurement": "promoter activity interaction Z-score", "setting": "[3]; [13]", "result": "0.692 ± 0.034"}, {"measurement": "promoter activity interaction Z-score", "setting": "[3]; [14]", "result": "0.84 ± 0.13"}, {"measurement": "promoter activity interaction Z-score", "setting": "[3]; [15]", "result": "0.351 ± 0.31"}, {"measurement": "promoter activity interaction Z-score", "setting": "[3]; [16]", "result": "0.942 ± 0.49"}, {"measurement": "promoter activity interaction Z-score", "setting": "[3]; [17]", "result": "0.448 ± 0.37"}, {"measurement": "promoter activity interaction Z-score", "setting": "[3]; [18]", "result": "1.03 ± 0.34"}, {"measurement": "promoter activity interaction Z-score", "setting": "[3]; [19]", "result": "0.599 ± 1.4"}, {"measurement": "promoter activity interaction Z-score", "setting": "[4]; [7]", "result": "0.0602 ± 0.017"}, {"measurement": "promoter activity interaction Z-score", "setting": "[4]; [8]", "result": "0.523 ± 0.036"}, {"measurement": "promoter activity interaction Z-score", "setting": "[4]; [9]", "result": "0.5595 ± 0.0042"}, {"measurement": "promoter activity interaction Z-score", "setting": "[4]; [10]", "result": "-0.174 ± 0.69"}, {"measurement": "promoter activity interaction Z-score", "setting": "[4]; [11]", "result": "0.596 ± 0.45"}, {"measurement": "promoter activity interaction Z-score", "setting": "[4]; [12]", "result": "0.0157 ± 0.15"}, {"measurement": "promoter activity interaction Z-score", "setting": "[4]; [13]", "result": "0.269 ± 0.22"}, {"measurement": "promoter activity interaction Z-score", "setting": "[4]; [14]", "result": "0.279 ± 0.33"}, {"measurement": "promoter activity interaction Z-score", "setting": "[4]; [15]", "result": "-0.231 ± 0.16"}, {"measurement": "promoter activity interaction Z-score", "setting": "[4]; [16]", "result": "0.0377 ± 0.16"}, {"measurement": "promoter activity interaction Z-score", "setting": "[4]; [17]", "result": "-0.211 ± 0.45"}, {"measurement": "promoter activity interaction Z-score", "setting": "[4]; [18]", "result": "0.0544 ± 0.43"}, {"measurement": "promoter activity interaction Z-score", "setting": "[4]; [19]", "result": -0.191}, {"measurement": "promoter activity interaction Z-score", "setting": "[4]; [22]", "result": -0.499}, {"measurement": "promoter activity interaction Z-score", "setting": "[5]; [7]", "result": "-0.228 ± 0.044"}, {"measurement": "promoter activity interaction Z-score", "setting": "[5]; [8]", "result": "-0.0397 ± 0.09"}, {"measurement": "promoter activity interaction Z-score", "setting": "[5]; [9]", "result": "0.102 ± 0.24"}, {"measurement": "promoter activity interaction Z-score", "setting": "[5]; [10]", "result": "0.373 ± 0.73"}, {"measurement": "promoter activity interaction Z-score", "setting": "[5]; [11]", "result": "-0.0604 ± 0.21"}, {"measurement": "promoter activity interaction Z-score", "setting": "[5]; [12]", "result": "0.0219 ± 0.021"}, {"measurement": "promoter activity interaction Z-score", "setting": "[5]; [13]", "result": "-0.144 ± 0.099"}, {"measurement": "promoter activity interaction Z-score", "setting": "[5]; [14]", "result": "0.298 ± 0.46"}, {"measurement": "promoter activity interaction Z-score", "setting": "[5]; [15]", "result": "0.0076 ± 0.14"}, {"measurement": "promoter activity interaction Z-score", "setting": "[5]; [16]", "result": "0.0786 ± 0.15"}, {"measurement": "promoter activity interaction Z-score", "setting": "[5]; [17]", "result": "0.00948 ± 0.09"}, {"measurement": "promoter activity interaction Z-score", "setting": "[5]; [18]", "result": "0.315 ± 0.021"}, {"measurement": "promoter activity interaction Z-score", "setting": "[5]; [19]", "result": "-0.0601 ± 0.063"}, {"measurement": "promoter activity interaction Z-score", "setting": "[5]; [22]", "result": "-0.197 ± 0.049"}, {"measurement": "promoter activity interaction Z-score", "setting": "[5]; [20]", "result": "-0.131 ± 0.33"}, {"measurement": "promoter activity interaction Z-score", "setting": "[5]; [21]", "result": "0.525 ± 0.4"}, {"measurement": "promoter activity interaction Z-score", "setting": "[6]; [7]", "result": "-0.726 ± 1"}, {"measurement": "promoter activity interaction Z-score", "setting": "[6]; [8]", "result": "-0.59 ± 0.65"}, {"measurement": "promoter activity interaction Z-score", "setting": "[6]; [9]", "result": "-0.281 ± 0.23"}, {"measurement": "promoter activity interaction Z-score", "setting": "[6]; [10]", "result": "0.126 ± 0.63"}, {"measurement": "promoter activity interaction Z-score", "setting": "[6]; [11]", "result": "-0.252 ± 0.51"}, {"measurement": "promoter activity interaction Z-score", "setting": "[6]; [12]", "result": "-0.611 ± 0.2"}, {"measurement": "promoter activity interaction Z-score", "setting": "[6]; [13]", "result": "-0.785 ± 0.27"}, {"measurement": "promoter activity interaction Z-score", "setting": "[6]; [14]", "result": "-0.165 ± 0.34"}, {"measurement": "promoter activity interaction Z-score", "setting": "[6]; [15]", "result": "-0.285 ± 0.69"}, {"measurement": "promoter activity interaction Z-score", "setting": "[6]; [16]", "result": "0.412 ± 0.11"}, {"measurement": "promoter activity interaction Z-score", "setting": "[6]; [17]", "result": "-0.374 ± 0.33"}, {"measurement": "promoter activity interaction Z-score", "setting": "[6]; [18]", "result": "-0.186 ± 0.2"}, {"measurement": "promoter activity interaction Z-score", "setting": "[6]; [19]", "result": "1.04 ± 0.64"}, {"measurement": "promoter activity interaction Z-score", "setting": "[6]; [22]", "result": 1.74}, {"measurement": "promoter activity interaction Z-score", "setting": "[6]; [20]", "result": "-0.0754 ± 0.73"}, {"measurement": "promoter activity interaction Z-score", "setting": "[6]; [21]", "result": "0.227 ± 0.79"}]}
